HP1b binding inh – blocks HP1-beta chromodomain binding to methylated histone tails; AlphaScreen HP1-beta / biotin-H3K9me3 peptide binding; Potency, µM (series often up to 114 µM), for the others: at the top dose activity change, negative = inhibition, hits mostly inhibitors; 390,000 tested, 0.56% active; AID 540317; note: nearly all actives have a fitted effect of over 70% in size
Target sequence (P83916 whole entry, looked up): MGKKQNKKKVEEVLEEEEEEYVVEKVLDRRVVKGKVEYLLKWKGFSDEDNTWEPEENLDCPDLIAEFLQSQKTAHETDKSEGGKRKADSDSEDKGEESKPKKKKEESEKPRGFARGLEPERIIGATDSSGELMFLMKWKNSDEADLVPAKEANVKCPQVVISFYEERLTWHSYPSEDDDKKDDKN
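Compound inhibition of the preformed complex between 50 nM HP1-beta and 50 nM biotinylated H3K9me3 peptide was read by AlphaScreen. Buffer was PBS pH 7.4 with 0.01% Tween-20. Incubations ran 30 min at room temperature, with 10 ug/mL donor/acceptor beads.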
BAZ2B block – inhibitors of human BAZ2B bromodomain. 360,000 tested, 4.4% active. Q9UIF8. AlphaScreen BAZ2B-H3K14Ac peptide displacement. Potency, µM (series often up to 114 µM), for the others: top-dose activity change, negative = inhibition, hits mostly inhibitors. AID 504333; note: % is set by controls: 0 for no effect and ±100 for the full control effect; nearly all actives have a fitted effect of over 60% in size
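AlphaScreen luminescence quantifies BAZ2B engagement of H3K14Ac peptide; the protein and biotinylated peptide are both at 50 nM final, buffer PBS pH 7.4 with 0.01% Tween-20, all steps at room temperature.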
L3MBTL1 block – inhibitors of human L3MBTL1; Potency, µM (series often up to 57.1 µM), without a hit: top-dose activity, negative = inhibition, hits mostly inhibitors; 230,000 tested, 0.66% active; AlphaScreen L3MBTL1–H3K9me1 peptide binding; Q9Y468; note: % is set by controls: 0 for no effect and ±100 for the full control effect; nearly all actives have a fitted effect of over 60% in size
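First, the protein-peptide complex forms for 30 min at room temperature (L3MBTL1 50 nM, biotinylated H3K9me1 peptide 75 nM). Next, compounds are pin-transferred and incubated 30 min. Finally, AlphaScreen beads are added and read after 30 min.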
G9a inh – G9a (human) methyltransferase inhibition; 350,000 tested, 8.8% active; G9a H3K9 monomethylation, AlphaScreen, 2 h; Q96KQ7; Potency, µM (series often up to 102 µM), without a hit: at the top dose activity, negative = inhibition, hits mostly inhibitors; note: % is set by controls: 0 for no effect and ±100 for the full control effect; nearly all actives have a fitted effect of over 75% in size
Target sequence (Q96KQ7 913-1193 limits assumed): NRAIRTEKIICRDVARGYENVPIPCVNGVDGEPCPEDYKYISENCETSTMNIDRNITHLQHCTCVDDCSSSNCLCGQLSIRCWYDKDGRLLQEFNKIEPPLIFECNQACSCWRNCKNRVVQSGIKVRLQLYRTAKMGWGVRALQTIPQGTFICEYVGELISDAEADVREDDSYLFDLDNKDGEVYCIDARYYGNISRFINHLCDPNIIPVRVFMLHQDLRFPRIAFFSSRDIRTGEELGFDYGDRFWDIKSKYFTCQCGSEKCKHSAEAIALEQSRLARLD
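Quantitative HTS format: methyltransferase activity on a biotin-tagged H3K9 peptide is measured by AlphaScreen, using a rabbit anti-monomethyl-H3K9 antibody with streptavidin donor and anti-IgG acceptor beads. Final levels are 20 nM enzyme, 500 nM peptide, 20 uM SAM; 2 h RT.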
Sfp inh – blocks B. subtilis Sfp PPTase activity. Q9F4F7. Biochemical Sfp PPTase activity, qHTS. Potency, µM, without a hit: largest response in the series, negative = inhibition, usual class: inhibitors. 310,000 tested, 3.5% active. AID 1490;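 note: the enzyme is Sfp with the accession as filed and its product quenches rhodamine fluorescence; 0% = enzyme reaction without inhibitor and -100% = no enzyme wells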
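Buffer: 50 mM Hepes-Na pH 7.6, 10 mM MgCl2, 0.01% Nonidet P-40, 0.01% BSA. Enzyme 15 nM, pre-exposed to compound 15 min; substrates then added and fluorescence change tracked over 30 min.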
JMJD2A Tudor – JMJD2A Tudor domain (human) inhibition; O75164; AlphaScreen JMJD2A-Tudor / H3K4me3 peptide binding; Potency, µM (doses to about 114 µM), for the others: top-dose activity change, negative = inhibition, usual class: inhibitors; 390,000 tested, 4.4% active; note: % is set by controls: 0 for no effect and ±100 for the full control effect; nearly all actives have a fitted effect of over 50% in size
Starred values were filed as active, the others as inactive; ? = inconclusive; · = not tested or not shown; [ ] = dose if it differs, or a comment. An excerpt weighted towards active compounds, which were near 12% of everything screened. Calls come from the whole dose curve; as a rule, active = well fitted curve in the direction sought with a large enough effect; inconclusive = small, poorly fitted or top-dose-only effect, or another doubt; inactive = no such curve, though single readings can be large; an effect the other way counts as inactive or inconclusive. Potency is the fitted concentration of half-maximal effect.

SMILES	HP1b binding inh	BAZ2B block	L3MBTL1 block	G9a inh	Sfp inh	JMJD2A Tudor
COc1ccc(-n2c(COc3ccccc3)nnc2SCC(N)=O)cc1	48%	-4%	-3%	45µM*	7%	-32%
CCOC1CCCC(n2cnc3c(=S)nc[nH]c32)O1 (stereo not given)	?	·	·	·	·	18µM*
COc1ccc(N2CCN(C(=O)c3ccc(F)cc3)CC2)c([N+](=O)[O-])c1	-20%	?	-5%[11.4 µM]	-39%	-16%	-36%[57.1 µM]
O=C(Nc1nnc(SCC(=O)N2CCCC2)s1)C1CC(=O)N(c2ccccc2)C1 (stereo not given)	52%	-16%	·	?	-7%	-4%
COc1ccc(-c2cc(C3C4C=CCCC4(C)C(=O)N3Cc3ccccc3)ccc2F)cc1OC (stereo not given)	9%	·	·	·	?	-34%
CN(C)c1ccc(O)c2c1C[C@@H]1C[C@H]3C(N(C)C)C(=O)C(C(N)=O)=C(O)[C@@]3(O)C(=O)C1=C2O (stereo not given in full)	·	·	·	-51%[2.33 µM]	2%	·
CCC(=O)Nc1ccc(-c2csc(NNC(C)=O)n2)cc1	24%	-27%	6%	14µM*	-18%	-8%
COc1ccc(CCCc2nnc(SCC(=O)NN)o2)c(C)c1	53%	-14%	·	31%	-1%	-14%
CC(C)[C@H]1COC(c2cccc([N+](=O)[O-])c2)=N1	·	·	·	14%[135 µM]	7%	·
CC1CCN(CCCn2c(=S)[nH]c3c(sc4ccc([N+](=O)[O-])cc43)c2=O)CC1	28%	-17%	15%	40µM*	56µM*	-13%
CC(Sc1nnc(-c2cccnc2)o1)C(=O)NC1CCCC1 (stereo not given)	33%	10%	2%	-19%[59 µM]	·	-19%
COC(=O)c1ccc(C(=O)N(CCN(C)C)c2nc3c(Cl)cccc3s2)cc1	3%	·	·	56µM*	-17%	-12%
Cc1cccc(NC(=O)COC(=O)c2ccc(S(=O)(=O)N3CCCC3)cc2)c1	24%	-3%	4%	-33%	·	-9%
O=S(=O)(c1cc(Cl)ccc1Cl)N1CCN(Cc2ccc3c(c2)OCO3)CC1	45%	-22%	·	-30%	18%	0%
COC(=O)c1ccccc1NC1=C/C(=N\S(=O)(=O)c2ccc(C(=O)O)cc2)c2ccccc2C1=O	16µM*	8.9µM*	·	8.9µM*	56µM*	20µM*
CC(C)OCC(O)CCc1n[nH]c(=S)n1-c1ccccc1 (stereo not given)	28%	12%	1%	3.5µM*	79µM*	6.3µM*
COc1cc(NCCCCCCN)c2ncccc2c1OC	?	·	·	·	·	56µM*
O=C(CN1CCN(c2ccc(O)cc2)CC1)Nc1ccc2c(c1)OCCO2	?	-33%	-7%	7.9µM*	10µM*	79µM*
Nc1ccc(C(=O)O)c(O)c1 (tested in a mixture with another compound)	·	·	·	·	2%	·
Cc1ccc(C(=O)NCCN2C3=NC[C@@H](Cc4ccccc4)N3C[C@H]2Cc2ccc(O)cc2)cc1Br	26%	?	-26%	-13%[59 µM]	45µM*	?
CC[C@@H](C(=O)[C@@H](C)[C@@H](O)[C@H](C)CCc1ccc(C)c(O)c1C(=O)O)C1O[C@](CC)(C2CC[C@](O)(CC)[C@H](C)O2)C[C@@H]1C (stereo not given in full)	·	·	·	·	0%	·
S=C(NCCCc1cnc[nH]1)NCCCN(Cc1ccc(Cl)cc1)c1ccc(Br)cc1	32µM*	·	·	·	·	4.5µM*
COc1cc(CNC(C)(C)CO)ccc1OCC(=O)NC(C)(C)C	40%	3%	10%	-2%[59 µM]	11%	-2%[57.1 µM]
O=C(C#Cc1ccccc1)c1ccc([N+](=O)[O-])cc1	-2%	?	·	10µM*	-5%	-35%
C=CCc1cccc2cc(C(=O)Nc3ccc(S(=O)(=O)Nc4nnc(CC)s4)cc3)c(=O)oc12	28µM*	22µM*	5%	?	79µM*	28µM*
SMILES	HP1b binding inh	BAZ2B block	L3MBTL1 block	G9a inh	Sfp inh	JMJD2A Tudor
CCn1c(COc2ccccc2)nnc1SCC(=O)c1cccc([N+](=O)[O-])c1	-5%	-34%	-3%	40µM*	-2%	?
CC(C)CC(C(=O)NCC1CCN(Cc2ccc(F)cc2)CC1)N1Cc2ccccc2C1=O (stereo not given)	49%	6%	·	-44%[59 µM]	·	5%
COc1ccc(-c2nc3scc(CCNC(=O)Cc4ccc(F)cc4)n3n2)cc1	23%[57 µM]	3%	·	0%[59 µM]	·	-3%
Cc1nn(Cc2ccccc2)c(Cl)c1/C=C/C(=O)OCC(=O)N1CCCC1=O	22%	-3%	·	9%	-9%	4%
Cc1nc(Cl)sc1C(=O)Nc1cccc(C(F)(F)F)c1	87%	·	·	·	·	0%
Cc1ccc(NCc2nc3ccccc3n2CCOc2ccccc2)cc1	-23%	22µM*	?	2.2µM*	?	16µM*
CC1CC(C)(C)N(C(=O)CN2CCN(C)CC2)c2ccccc21 (stereo not given)	?	25µM*	-9%	·	?	20µM*
CCN1CCN(CC(=O)Nc2cc(S(=O)(=O)N3CCCCC3)ccc2Cl)CC1	?	·	-15%	·	·	22µM*
Cc1ccc(OCC(=O)Nc2ccc3oc(=O)ccc3c2)c(C)c1	1%	-12%	·	16%	9%	-11%
Cc1cccc(CNc2ncnc3ccc(-c4ccc5c(ccn5C)c4)cc23)c1	·	?	-12%	7%[12.7 µM]	·	·
CC(=O)N1CCc2nc3sc(C(=O)c4ccc(F)cc4)c(N)c3c(C(F)(F)F)c2C1	-6%	50µM*	·	-29%[59 µM]	·	?
COCC(C)NC(=O)NC1(C(F)(F)F)Oc2ccc(Cl)cc2O1 (stereo not given)	3%	12%	0%	35µM*	-28%	-15%[57.1 µM]
COc1cc(/C=N/N(C)c2ccccc2)ccc1O	?	45µM*	·	14µM*	-9%	56µM*
CCOc1nc(Nc2ccc(OC)cc2)nc(OCC)n1	-73%	1%	·	15%[59 µM]	10%	79µM*
CCN(CC)c1ccc(NC(=O)COC(=O)COc2ccccc2[N+](=O)[O-])cc1	-66%	45µM*	-21%	7.1µM*	-3%	32µM*
CCN1CCN(CCCNC(=O)Cn2nc(C)n3c(cc4c(OC)cccc43)c2=O)CC1	29%	0%	·	-2%[59 µM]	·	-6%

Screening data as filed in PubChem BioAssay.
